Among all 5,500 compounds or so, about 2,000 (36%) were called active. Not shown: some 18% with an inconclusive outcome. No stated cut-off is given here; in the data, active means normalized growth mostly below about 0.91 (no sharp cut-off); inconclusive means no clear call, values can overlap the other calls; inactive means mostly above about 0.92. The list shows a part of the results.
Experiment: chemical genetic growth profiling, strain panel (AID 1159580);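 further: tested at 20 µM; growth read once vehicle control cultures reached saturation at 30 °C; 1 = growth at the plate median or of vehicle wells; lower values mean less growth of the strain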
Conditions: S. cerevisiae deletion strains, growth OD

Measured: normalized growth

COc1cccc2c1CCC1CC(=O)CCC21C (stereo unspecified)
inactive: locus YAL021C, strain ccr4, hits give low values 0.99 | locus YAL026C, strain drs2, hits give low values 0.994 | locus YAL030W, strain snc1, hits give low values 0.991 | locus YBL061C, strain skt5, hits give low values 1 | locus YBR009C, strain hhf1, hits give low values 0.996 | locus YBR021W, strain FUR4, hits give low values 0.92 | locus YBR023C, strain chs3, hits give low values 0.993 | locus YBR171W, strain sec66, hits give low values 0.985 | locus YBR229C, strain ROT2, hits give low values 0.992 | locus YBR231C, strain swc5, hits give low values 0.996 | locus YBR279W, strain paf1, hits give low values 0.988 | locus YCL011C, strain gbp2, hits give low values 1 | locus YCL016C, strain dcc1, hits give low values 0.995 | locus YCL029C, strain bik1, hits give low values 0.955 | locus YCL061C, strain MRC1, hits give low values 0.996 | locus YCL069W, strain vba3, hits give low values 0.994 | locus YCR088W, strain abp1, hits give low values 0.993 | locus YDL005C, strain med2, hits give low values 1 | locus YDL035C, strain GPR1, hits give low values 0.982 | locus YDL040C, strain nat1, hits give low values 0.992 | locus YDL074C, strain BRE1, hits give low values 0.931 | locus YDL101C, strain DUN1, hits give low values 0.986 | locus YDL134C, strain PPH21, hits give low values 0.956 | locus YDL185W, strain tfp1, hits give low values 0.953 | locus YDL192W, strain arf1, hits give low values 0.936 | locus YDR001C, strain nth1, hits give low values 0.984 | locus YDR069C, strain doa4, hits give low values 1.01 | locus YDR101C, strain arx1, hits give low values 0.983 | locus YDR137W, strain rgp1, hits give low values 0.998 | locus YDR159W, strain sac3, hits give low values 1.02 | locus YDR162C, strain NBP2, hits give low values 0.919 | locus YDR195W, strain ref2 1.07 | locus YDR297W, strain sur2, hits give low values 1 | locus YDR318W, strain mcm21, hits give low values 0.937 | locus YDR334W, strain swr1, hits give low values 1 | locus YDR335W, strain msn5, hits give low values 1 | locus YDR388W, hits give low values 0.948 | locus YDR392W, strain spt3, hits give low values 0.873 | locus YEL003W, strain gim4, hits give low values 0.981 | locus YEL037C, strain rad23, hits give low values 0.992 | locus YEL061C, strain CIN8 (second series), hits give low values 0.995 | locus YEL061C, strain CIN8, hits give low values 0.987 | locus YER015W, strain faa2, hits give low values 1 | locus YER016W, strain bim1, hits give low values 0.994 | locus YER110C, hits give low values 0.934 | locus YER111C, strain swi4, hits give low values 0.994 | locus YER155C, strain BEM2 (second series), hits give low values 0.944 | locus YER155C, strain BEM2, hits give low values 0.982 | locus YER167W, strain BCK2, hits give low values 0.993 | locus YFR010W, strain ubp6, hits give low values 1 | locus YGL078C, strain dbp3, hits give low values 0.983 | locus YGL167C, strain pmr1, hits give low values 1 | locus YGL173C, strain kem1, hits give low values 0.987 | locus YGL227W, strain vid30, hits give low values 0.998 | locus YGL240W, strain doc1, hits give low values 0.982 | locus YGL248W, strain PDE1, hits give low values 0.975 | locus YGL253W, strain hxk2, hits give low values 1 | locus YGR229C, strain SMI1, hits give low values 0.991 | locus YGR252W, strain gcn5, hits give low values 0.777 | locus YHR013C, strain ard1, hits give low values 0.976 | locus YHR027C, strain rpn1, hits give low values 1.02 | locus YHR030C, strain SLT2, hits give low values 0.991 | locus YHR079C, strain IRE1 (second series), hits give low values 0.955 | locus YHR094C, strain hxt1, hits give low values 0.948 | locus YHR129C, strain ARP1, hits give low values 0.977 | locus YHR142W, strain chs7, hits give low values 0.981 | locus YHR200W, strain rpn10, hits give low values 0.941 | locus YIL066C, strain RNR3, hits give low values 0.968 | locus YIL073C, strain SPO22, hits give low values 0.887 | locus YIL125W, strain kgd1, hits give low values 0.977 | locus YIR030C, strain dcg1, hits give low values 0.962 | locus YJL092W, strain hpr5, hits give low values 0.994 | locus YJL095W, strain BCK1 (second series), hits give low values 0.99 | locus YJL095W, strain BCK1, hits give low values 0.91 | locus YJL115W, strain asf1, hits give low values 1 | locus YJL129C, strain trk1, hits give low values 0.939 | locus YJL134W, strain LCB3, hits give low values 0.981 | locus YJL154C, strain vps35, hits give low values 0.995 | locus YJL164C, strain tpk1, hits give low values 0.989 | locus YJL166W, strain qcr8, hits give low values 0.991 | locus YJL168C, strain set2, hits give low values 0.963 | locus YJL187C, strain SWE1 (second series), hits give low values 0.963 | locus YJL187C, strain SWE1, hits give low values 1.01 | locus YKL009W, strain mrt4, hits give low values 0.97 | locus YKL068W, hits give low values 0.969 | locus YKL085W, strain MDH1 (second series), hits give low values 0.966 | locus YKL085W, strain MDH1, hits give low values 0.966 | locus YKL160W, strain elf1, hits give low values 0.98 | locus YKL190W, strain CNB1, hits give low values 0.993 | locus YKR001C, strain vps1, hits give low values 0.914 | locus YKR026C, strain gcn3, hits give low values 0.992 | locus YKR091W, strain srl3, hits give low values 0.988 | locus YLL001W, strain dnm1, hits give low values 0.994 | locus YLL026W, hits give low values 0.999 | locus YLL041C, strain sdh2, hits give low values 0.99 | locus YLR027C, strain aat2, hits give low values 0.985 | locus YLR039C, strain RIC1, hits give low values 0.974 | locus YLR058C, strain SHM2, hits give low values 0.982 | locus YLR102C, strain apc9, hits give low values 0.961 | locus YLR221C, strain rsa3, hits give low values 1.01 | locus YLR258W, strain gsy2, hits give low values 0.983 | locus YLR262C, strain YPT6 (second series), hits give low values 1 | locus YLR268W, strain sec22, hits give low values 0.963 | locus YLR320W, strain mms22, hits give low values 0.977 | locus YLR330W, strain CHS5, hits give low values 0.98 | locus YLR342W, strain FKS1, hits give low values 0.994 | locus YLR357W, strain rsc2, hits give low values 1.01 | locus YLR370C, strain arc18, hits give low values 0.987 | locus YLR371W, strain rom2, hits give low values 0.965 | locus YLR384C, strain iki3, hits give low values 0.999 | locus YML016C, strain PPZ1, hits give low values 0.978 | locus YML032C, strain rad52, hits give low values 0.946 | locus YML120C, strain ndi1, hits give low values 0.987 | locus YML124C, strain tub3, hits give low values 0.969 | locus YMR058W, strain fet3, hits give low values 0.995 | locus YMR078C, strain ctf18, hits give low values 0.95 | locus YMR125W, strain sto1, hits give low values 0.995 | locus YMR129W, hits give low values 0.991 | locus YMR205C, strain PFK2, hits give low values 0.982 | locus YMR223W, strain ubp8, hits give low values 0.947 | locus YMR231W, strain pep5, hits give low values 0.99 | locus YMR263W, strain SAP30, hits give low values 0.965 | locus YMR307W, strain GAS1, hits give low values 0.849 | locus YNL067W, strain RPL9B, hits give low values 0.968 | locus YNL071W, strain lat1, hits give low values 0.985 | locus YNL209W, strain ssb2, hits give low values 0.992 | locus YNL233W, strain BNI4, hits give low values 0.937 | locus YNL248C, strain rpa49, hits give low values 0.998 | locus YNL250W, strain rad50, hits give low values 0.952 | locus YNL271C, strain bni1, hits give low values 0.962 | locus YNL298W, strain CLA4, hits give low values 0.959 | locus YNL307C, strain MCK1, hits give low values 0.917 | locus YNL322C, strain KRE1 (second series), hits give low values 0.996 | locus YNL322C, strain KRE1, hits give low values 0.982 | locus YNR049C, strain mso1, hits give low values 1.01 | locus YNR052C, strain pop2, hits give low values 0.969 | locus YOL006C, strain TOP1, hits give low values 0.788 | locus YOL012C, strain htz1 0.835 | locus YOL147C, strain pex11, hits give low values 0.949 | locus YOR001W, strain rrp6, hits give low values 1.01 | locus YOR061W, strain CKA2, hits give low values 0.991 | locus YOR069W, strain VPS5, hits give low values 0.977 | locus YOR070C, strain gyp1, hits give low values 0.985 | locus YOR080W, strain dia2, hits give low values 1.01 | locus YOR083W, strain WHI5, hits give low values 0.987 | locus YOR106W, strain vam3, hits give low values 1 | locus YOR136W, strain idh2, hits give low values 0.966 | locus YOR144C, strain elg1, hits give low values 0.958 | locus YOR265W, strain rbl2, hits give low values 1.01 | locus YOR270C, strain vph1, hits give low values 0.907 | locus YOR290C, strain snf2, hits give low values 0.985 | locus YOR316C, strain cot1, hits give low values 0.947 | locus YPL051W, strain arl3, hits give low values 0.981 | locus YPL078C, strain atp4, hits give low values 0.979 | locus YPL106C, strain sse1, hits give low values 1 | locus YPL240C, strain hsp82, hits give low values 0.993 | locus YPR119W, strain clb2, hits give low values 0.958 | locus YPR141C, strain kar3, hits give low values 0.965 | locus YPR167C, strain met16, hits give low values 0.952 | strain wtn01, hits give low values 0.936
active: locus YDR502C, strain sam2, hits give low values 0.912 | locus YGL086W, strain mad1, hits give low values 0.922 | locus YGR135W, strain pre9, hits give low values 0.886 | locus YLR418C, strain cdc73, hits give low values 0.812 | locus YOR184W, strain ser1, hits give low values 0.848 | locus YPR163C, strain tif3, hits give low values 0.902

— PubChem BioAssay AID1159580 (chemical genetic matrix, 2015)
